The structures appear in SMILES notation. Values joined by “and” are separate entries in the source; they are usually repeats but may differ in a detail not shown here. Identical values can stand only once. Records with an inconclusive call do not appear. Active and inactive are the calls of the source. Unless noted, calls come from the whole dose curve; as a rule, active = well fitted curve in the direction sought with a large enough effect; inconclusive = small, poorly fitted or top-dose-only effect, or another doubt; inactive = no such curve, though single readings can be large; an effect the other way counts as inactive or inconclusive.

Test [1] has as its target Cytochrome P450 2C9 (Homo sapiens) (UniProt P11712). As to the kind of experiment: qHTS Assay for Inhibitors and Substrates of Cytochrome P450 2C9 (AID 883). Note: nearly all actives have a fitted effect of over 60% in size. Note: potency is the fitted concentration of half-maximal effect. A digest of the protocol:
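CYP2C9 deoxyluciferin hydroxylation, 37C, 60 min with NADPH regeneration; 10nM enzyme, 100uM Luciferin-H (KM). Glo detection reagent stopped reaction; luminescence normalized to sulphaphenazole (57uM) full inhibition.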
For orientation: Quantitative high-throughput screening tests each substance at several concentrations.

For test [2], the target named is Cytochrome P450 3A4 (Homo sapiens) (UniProt P08684). Kind of test: qHTS Assay for Inhibitors and Substrates of Cytochrome P450 3A4 (AID 884). Note: potency is the fitted concentration of half-maximal effect; nearly all actives have a fitted effect of over 50% in size. A digest of the protocol:
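Luminescent readout of luciferin produced by CYP3A4 (20 nM) dealkylation of Luciferin-PPXE, 25 uM (its KM). NADPH-driven reaction ran 60 min at RT after 10 min compound preincubation; data scaled to 57 uM ketoconazole as 100% inhibition.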

For test [3] the target is unchanged. As to the kind of experiment: qHTS Assay for Activators of Cytochrome P450 3A4 (AID 885). Note: nearly all actives have a fitted effect of over 65% in size. In short, it runs like this:
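Activators are scored by enhanced luminescence from CYP3A4 conversion of luciferin-PPXE (25uM, equal to KM) to luciferin, after 60 min at RT with an NADPH-regenerating system.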

Test [4] addresses Cytochrome P450 2D6 (Homo sapiens) (UniProt P10635). As to the kind of experiment: qHTS Assay for Inhibitors and Substrates of Cytochrome P450 2D6 (AID 891).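 Note: luciferin methyl ether substrate demethylated by CYP2D6 with NADPH regeneration; % is set by controls: 0 for no effect and ±100 for the full control effect; nearly all actives have a fitted effect of over 60% in size.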 In short, it runs like this: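 Luminescent read-out of luciferin formed by 5 nM human CYP2D6 demethylating 30 uM Luciferin-ME EGE (Km level) over 60 min at room temperature after NADPH regeneration addition. Data normalized to full inhibition by 1.43 uM quinidine.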

Test [5] is described as follows: qHTS profiling of the MIPE4 collection as inhibitors of Plasmodium falciparum (3D7) proliferation (AID 743344; call rule not given here;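 note: scaled between DMSO vehicle wells and 0.29 µM artemisinin as full inhibition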). As to conditions: P. falciparum 3D7 in erythrocytes, SYBR Green DNA fluorescence, 72 h; at 28.5 µM (top of the series). A digest of the protocol:
(§1)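 Parasite DNA was quantified by SYBR Green I fluorescence (ex 485, em 535 nm) after overnight lysis in saponin/Triton buffer at room temperature. Cultures at 0.3% parasitemia and 2.5% hematocrit were first exposed to compound for 72 h at 37 C; signals were normalised to artemisinin (0.29 uM) and vehicle wells.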

Test [6] is described as follows: qHTS profiling of the MIPE4 collection as inhibitors of Plasmodium falciparum (DD2) proliferation (AID 743345; call rule not given here). As to conditions: P. falciparum Dd2 in erythrocytes, SYBR Green DNA, 72 h; at 28.5 µM (top of the series). In short, it runs like this: as §1
A short description of test [7]: qHTS profiling of the MIPE4 collection as inhibitors of Plasmodium falciparum (DD2) proliferation (Rep 2) (AID 743346; call rule not given here). As to conditions: P. falciparum Dd2 in erythrocytes, SYBR Green DNA, 72 h; at 28.5 µM (top of the series). A digest of the protocol: as §1

Sequence of Cytochrome P450 3A4 (Homo sapiens) (P08684 whole entry, looked up): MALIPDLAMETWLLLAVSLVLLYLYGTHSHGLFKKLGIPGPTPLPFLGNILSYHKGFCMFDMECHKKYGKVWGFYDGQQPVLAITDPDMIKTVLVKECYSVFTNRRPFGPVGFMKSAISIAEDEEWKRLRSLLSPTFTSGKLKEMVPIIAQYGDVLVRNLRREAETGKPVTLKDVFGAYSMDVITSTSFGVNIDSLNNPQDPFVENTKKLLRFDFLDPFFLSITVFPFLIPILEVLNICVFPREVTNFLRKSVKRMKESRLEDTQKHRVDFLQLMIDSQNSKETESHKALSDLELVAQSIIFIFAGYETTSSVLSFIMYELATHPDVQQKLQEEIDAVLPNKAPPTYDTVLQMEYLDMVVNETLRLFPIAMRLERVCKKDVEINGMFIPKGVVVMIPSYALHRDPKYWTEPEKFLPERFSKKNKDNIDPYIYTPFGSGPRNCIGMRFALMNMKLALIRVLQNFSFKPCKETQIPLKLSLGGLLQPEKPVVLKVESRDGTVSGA
Sequence of Cytochrome P450 2C9 (Homo sapiens) (P11712 whole entry, looked up): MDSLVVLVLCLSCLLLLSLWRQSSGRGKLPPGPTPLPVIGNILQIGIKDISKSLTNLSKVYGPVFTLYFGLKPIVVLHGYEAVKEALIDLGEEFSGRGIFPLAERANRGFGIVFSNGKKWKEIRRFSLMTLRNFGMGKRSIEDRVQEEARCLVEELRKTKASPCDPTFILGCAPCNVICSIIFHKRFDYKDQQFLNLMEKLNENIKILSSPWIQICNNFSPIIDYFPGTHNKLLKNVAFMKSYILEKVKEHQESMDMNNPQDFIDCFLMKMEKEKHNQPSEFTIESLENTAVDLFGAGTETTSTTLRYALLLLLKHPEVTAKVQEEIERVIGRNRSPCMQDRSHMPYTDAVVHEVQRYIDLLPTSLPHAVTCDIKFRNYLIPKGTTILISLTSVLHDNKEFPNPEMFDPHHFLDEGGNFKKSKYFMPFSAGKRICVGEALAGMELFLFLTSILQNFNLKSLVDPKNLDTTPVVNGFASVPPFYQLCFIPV
Sequence of Cytochrome P450 2D6 (Homo sapiens) (P10635 whole entry, looked up): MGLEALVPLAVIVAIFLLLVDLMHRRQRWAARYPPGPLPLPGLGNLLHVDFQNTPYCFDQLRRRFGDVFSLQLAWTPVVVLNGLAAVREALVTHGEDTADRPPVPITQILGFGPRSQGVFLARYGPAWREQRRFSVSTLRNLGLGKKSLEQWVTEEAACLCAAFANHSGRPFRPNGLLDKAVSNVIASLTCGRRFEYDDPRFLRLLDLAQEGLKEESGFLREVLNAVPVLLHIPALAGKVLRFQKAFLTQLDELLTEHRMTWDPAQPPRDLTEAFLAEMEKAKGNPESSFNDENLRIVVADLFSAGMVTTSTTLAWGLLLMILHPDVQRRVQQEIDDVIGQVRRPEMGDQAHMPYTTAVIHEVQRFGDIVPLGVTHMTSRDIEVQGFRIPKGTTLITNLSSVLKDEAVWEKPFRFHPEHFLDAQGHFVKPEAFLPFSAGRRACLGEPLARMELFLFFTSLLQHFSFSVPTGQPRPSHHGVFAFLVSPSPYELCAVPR

With `COc1cccc([C@H]2Oc3ccc(OC)cc3/C(=N\O[C@@H](C)c3cn([C@H](CO)Cc4ccccc4)nn3)[C@@H]2O)c1`, the Potency in test [1] was 1.58 µM (active); in test [2] it was 3.16 µM (active) and 3.98 µM (active). Also, the activity change, positive = activation in test [3] was -102% [at 11.4 µM] (inactive) and -98.9% [at 11.4 µM] (inactive).
As for `CO/N=C\c1ccc(C(=O)N2[C@H](c3ccc(C)cc3)[C@@H](C)CC[C@H]2C(=O)OC)cc1`, the Potency in test [1] was 2.51 µM (active); in test [2] it was 3.16 µM (active). Also, in test [3], the activity change, positive = activation was -64.1% [at 11.4 µM] (inactive).
For the compound `CC(=O)c1ccc(C2C=CC(Oc3ccc(F)cc3C)C(CO)O2)cc1` (centres undefined), the Potency result in test [1] and in test [4] was “inactive” in each case. For the same compound, the Potency in test [2] is 3.16 µM (active). In test [3], the activity change, positive = activation is -76.9% [at 11.4 µM] (inactive).
`CN(C)CCC=C1c2ccccc2COc2ccccc21` yielded a parasite growth, % of DMSO control in test [5] of 86.6%. Besides, the parasite growth remaining, % of DMSO control (lower = more inhibition) in test [6] amounted to 53.4%. Further, the parasite growth, % of control (lower = inhibition) in test [7] came out at 55.1%.
In the case of `CC(=O)OC[C@@H]1O[C@@H](O/N=C2/C[C@@H](O)[C@@H](O)[C@@H]3[C@@H]4C(=O)N(C(C)(C)C)C(=O)[C@H]4CC[C@@H]23)[C@H](OC(C)=O)[C@H](OC(C)=O)[C@@H]1OC(C)=O`, the Potency entry in test [1] is “inactive”.
In the case of `COc1ccc(OC2C=CC(C#Cc3ccccc3)OC2CO)cc1` (centres undefined), the Potency result in test [1] and in test [4] was “inactive” in each case. In addition, the Potency in test [2] was 3.98 µM (active). The activity change, positive = activation in test [3] is -79.3% [at 11.4 µM] (inactive).
With `CCCNC(=O)OC[C@@H]1O[C@H](CCO/N=C(\C)CCN2CCc3nc(-c4ccccc4)c(-c4ccccc4)cc3C2)C=C[C@@H]1Oc1ccc(OC)cc1`, the Potency in test [1] is 2 µM (active); in test [2] it was 3.16 µM (active). The activity change, positive = activation in test [3] was -74.2% [at 11.4 µM] (inactive).
Regarding `COc1ccc(/C=C/C(=O)c2ccc(OC)cc2O)cc1`, the Potency result in test [1] and in test [4] was “inactive” in each case. In test [2], the Potency was 3.16 µM (active). Besides, the activity change, positive = activation in test [3] is -92.3% [at 11.4 µM] (inactive).
In the case of `C=CC[C@@H]1C=C[C@H](O/N=C2\c3cc(OC)ccc3O[C@H](c3cccc(OC)c3)[C@H]2O)[C@H](CO)O1`, the Potency in test [1] is 0.398 µM (active).
Compound `C[C@]1(COc2ccc(N3CCC(Oc4ccc(OC(F)(F)F)cc4)CC3)cc2)Cn2cc([N+](=O)[O-])nc2O1` registered a parasite growth, % of DMSO control in test [5] of 81.7%. Moreover, the parasite growth remaining, % of DMSO control (lower = more inhibition) in test [6] was found to be 82%. Besides, the parasite growth, % of control (lower = inhibition) in test [7] was 90.2%.
For the compound `CC(=O)c1ccc(OC2C=CC(C#Cc3ccc(Br)cc3)OC2CO)cc1` (centres undefined), the Potency result in test [1] and in test [4] was “inactive” each time. Also, in test [2], the Potency is 3.16 µM (active). Besides, the activity change, positive = activation in test [3] is -77.6% [at 11.4 µM] (inactive).
`CN[C@@H]1[C@@H](O[C@H]2[C@H](O[C@H]3[C@H](O)[C@@H](O)[C@H](N=C(N)N)[C@@H](O)[C@H]3N=C(N)N)O[C@@H](C)[C@]2(O)C=O)O[C@@H](CO)[C@H](O)[C@H]1O` registered a parasite growth, % of DMSO control in test [5] of 93.9%. Also, the parasite growth remaining, % of DMSO control (lower = more inhibition) in test [6] amounted to 105%. For the same compound, in test [7], the parasite growth, % of control (lower = inhibition) came to 118%.
`CC1(C)O[C@@H]2[C@H]3OC(C)(C)O[C@]3(COS(N)(=O)=O)OC[C@H]2O1` gave a parasite growth, % of DMSO control in test [5] of 103%. In addition, in test [6], the parasite growth remaining, % of DMSO control (lower = more inhibition) is 93.9%. In addition, the parasite growth, % of control (lower = inhibition) in test [7] is 101%.

For the origin of these results see PubChem BioAssay (NCATS).
